The values below come from PubChem BioAssay AID720504 (National Center for Advancing Translational Sciences (NCATS), 2013).

Screen size: about 360,000 compounds; about 10,000 (2.8%) were called active. Another 4% or so got no clear call; they are omitted. The sample holds actives, similar compounds and a random draw of the others, so the mix is not that of the screen. A number with no mark means an inactive call. Calls come from the whole dose curve; as a rule, active = well fitted inhibition curve with a large enough effect; inconclusive = small, poorly fitted or top-dose-only effect; inactive = flat fitted curve, though single readings scatter.
% is set by controls: 0 for no effect and ±100 for the full control effect; potency is the fitted concentration of half-maximal effect.

The target in this assay is Serine/threonine-protein kinase PLK1 (Homo sapiens) (UniProt P53350). Put plainly: qHTS for Inhibitors of PLK1-PDB (polo-like kinase 1 - polo-box domain): Primary Screen. For max response, negative = inhibition: series mostly up to about 57 µM. Note: nearly all actives have a fitted effect of over 65% in size. To be noted: Plk1 PBD binding of FITC phosphopeptide, fluorescence polarization. (Quantitative high-throughput screening tests each substance at several concentrations.)
Serine/threonine-protein kinase PLK1 (Homo sapiens), sequence (P53350 whole entry, looked up, the tested form may be a part): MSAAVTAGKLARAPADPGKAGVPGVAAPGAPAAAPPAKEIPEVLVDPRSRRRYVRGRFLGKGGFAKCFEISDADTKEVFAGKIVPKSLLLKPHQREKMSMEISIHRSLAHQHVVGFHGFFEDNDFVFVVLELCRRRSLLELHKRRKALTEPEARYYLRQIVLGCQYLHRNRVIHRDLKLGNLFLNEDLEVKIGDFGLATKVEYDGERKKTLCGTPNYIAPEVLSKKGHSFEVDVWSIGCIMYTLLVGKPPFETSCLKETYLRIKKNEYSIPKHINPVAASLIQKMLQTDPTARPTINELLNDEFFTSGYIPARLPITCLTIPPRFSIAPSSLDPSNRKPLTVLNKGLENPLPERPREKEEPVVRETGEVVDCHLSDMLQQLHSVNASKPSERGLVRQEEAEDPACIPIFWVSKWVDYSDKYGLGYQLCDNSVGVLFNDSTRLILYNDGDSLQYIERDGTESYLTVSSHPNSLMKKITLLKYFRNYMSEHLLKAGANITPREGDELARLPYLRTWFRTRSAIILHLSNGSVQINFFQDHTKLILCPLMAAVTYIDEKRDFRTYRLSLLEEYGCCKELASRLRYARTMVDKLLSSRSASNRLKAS
For the compound `CC1=NN(C(=O)c2ccccc2Br)C(O)(c2cccnc2)C1` (stereo unspecified), the max response, negative = inhibition is -6.62%.
Same read-out and setting: as for `CCOc1ccc(CCN2C(=S)N([C@@H](CC(C)C)CN3CCC[C@@H]3CN3C(=S)NC[C@@H]3Cc3ccc(O)cc3)C[C@@H]2CC(C)C)cc1`, the figure is 5.19%; as for `COC(=O)[C@@]1(Sc2ccc(C)cc2)CC(=O)N(c2cccc(SC)c2)[C@@H]1c1ccccc1`, -14.8%.
The same measure, in the same setting: as for `O=C(CN1C(=O)/C(=C\c2ccccc2F)SC1=S)Nc1nc2ccccc2s1`, the figure is -28.6%.
In the case of `CCCCN1C(=O)C(CC(=O)NCc2cccs2)CC(C(=O)N2CCOCC2)=C1C` (stereo unspecified), the max response, negative = inhibition is 5.78%.
Same read-out and setting: as for `Cc1ccc(S(=O)(=O)N2CCCCC2)cc1NC(=O)CCNC(=O)c1ccccc1Cl`, the figure is -0.377%; as for `COC(=O)c1ccc2nc(-c3ccc(C)cc3)c(Cc3ccc(OC)cc3C)n2c1`, -3.95%.
With `COc1cccc(-c2cc(C(=O)N/N=C/c3ccc(OC)c(COC(C)=O)c3)c3ccccc3n2)c1`, the Potency is 29.9 µM (active).
Same read-out and setting: as for `CCn1cc(CCC(=O)NCc2ccc(F)cc2)c2ccccc21`, the figure is 23.8 µM (active).
As to `O=C(Nc1nc(-c2ccco2)c(-c2ccco2)s1)c1ccco1`, the max response, negative = inhibition is -24.5%.
The same measure, in the same setting: as for `COc1cc(CNC2CCCC2)c(Br)cc1OCc1ccccc1`, the figure is -0.667%.
As to `O=c1cc(CN2CCCCCCC2)c2c(ccc3ccccc32)o1`, the max response, negative = inhibition was -3.34%.
The same measure, in the same setting: the result for `COc1ccc(C2C3=C(CCCC3=O)N(CC(=O)O)C3=C2C(=O)CCC3)cc1` reads -11.9%.
In the case of `CN1OC[C@@H]2CN(C(=O)c3ccc(-c4ccccc4)cc3)[C@H](c3ccc(-c4cccc(F)c4)cc3)C[C@@H]21`, the max response, negative = inhibition is -8.48%.
Same read-out and setting: the result for `NC(Cc1ccccc1)c1csc(Nc2cc(Oc3ccccc3)ncn2)n1` (stereo unspecified) reads -8.4%; that for `COc1cccc(/C=C(/CC(=O)Nc2ccc(N3CCOCC3)cc2)c2nc3ccccc3s2)c1`, 8.02%.
With `COc1cccc(-n2nc(C(=O)N3CCN(Cc4ccccc4)CC3)c3ccccc3c2=O)c1`, the Potency is 29.9 µM (active).
As to `Cc1csc(NC(=O)Nc2ccccc2[N+](=O)[O-])n1`, the max response, negative = inhibition is 3.11%.
As to `CCOC(=O)C1=CCC(c2ccc(F)cc2)N(S(=O)(=O)c2ccc(C)cc2)C1` (stereo unspecified), the max response, negative = inhibition was -10.4%.
For the compound `Cc1cccc(C)c1-n1nnnc1C(CCc1ccccc1)N1CCN(C/C=C/c2ccccc2)CC1` (stereo unspecified), the max response, negative = inhibition was -10.6%.
The same measure, in the same setting: as for `CCc1nc2c(OCCc3cccc(OC)c3)cccn2c1N(C)C(=O)c1ccc(C)cc1`, the figure is -4.74%.
On to `N#Cc1ccc(OCC(=O)Nc2nc(-c3ccccn3)cs2)cc1`, for which the Potency was 8.44 µM (active).
As for `CC(=O)N1c2ccc(S(=O)(=O)N(C)CC(=O)N(C)Cc3ccccc3)cc2CC1C` (stereo unspecified), the max response, negative = inhibition was 5.96%.
Still for that read-out and setting: the result for `CCN1CCN(CCNC(=O)c2ccc3c(c2)NC(=O)/C(=C\c2cccc(Cl)c2)S3)CC1` reads -9.11%.
The same measure, in the same setting: as for `O=C(O)c1ccccc1NC(=O)c1ccccc1-c1ccccc1C(=O)O`, the figure is -6.65%.
Consider `CCCC(=O)N1CCC1(C)C(=O)NCc1ccc(SC)cc1` (stereo unspecified), for which the max response, negative = inhibition is 4.65%.
On the same count and under the same terms, as for `COc1ccc(N(CC(=O)Nc2cc(OC)ccc2OC)S(=O)(=O)c2c(C)noc2C)cc1`, the figure is 2.36%; as for `CCOc1ccc(S(=O)(=O)NCCC(=O)NNC(=O)c2ccc(F)cc2)cc1`, -14.6%.
For the compound `CC(C)Oc1cc(F)ccc1-c1cc(C(=O)Nc2cccc(Cl)c2)[nH]n1`, the max response, negative = inhibition is -2.39%.
Turning to `Cc1ccc(-n2c(C)cc(C(=O)CN3C(=O)C(=O)N(C4CCCC4)C3=O)c2C)cc1`, the Potency is 26.7 µM (active).
With `O=C1C=C(c2ccc(Cl)cc2)C(=O)N1Nc1ccccc1`, the Potency is 6.7 µM (active).
For `CC(=O)Nc1cccc(/C(C)=N/NC(=O)c2c(-c3ccccc3Cl)noc2C)c1`, the max response, negative = inhibition is -10.9%.
Still for that read-out and setting: the result for `CC(C)NC(=O)Nc1ccc2c(c1)C(=O)N([C@H](C)CO)C[C@H](C)[C@@H](CN(C)Cc1ccc(C(F)(F)F)cc1)OCCCC[C@@H](C)O2` reads -16.7%; that for `CC1(C(=O)NS(=O)(=O)c2cccc(F)c2)CCN1C(=O)Cc1ccc(Cl)cc1Cl` (stereo unspecified), 1.99%; that for `CCCC(=O)N1CCC1(C)C(=O)NS(=O)(=O)c1ccc(Cl)cc1` (stereo unspecified), -0.638%.
On to `CCn1cc(/C=C(\NC(=O)c2ccc(C)cc2)C(=O)NCCN2CCOCC2)c2ccccc21`, for which the Potency was 26.7 µM (active).
Regarding `COc1ccc(C2C(C#N)=C(N)N(c3ncn[nH]3)C3=C2C(=O)CCC3)cc1` (stereo unspecified), the Potency is 26.7 µM (active).
In the case of `COc1cc(C2/C(=C(\O)c3ccc4c(c3)CC(C)O4)C(=O)C(=O)N2c2nnc(C)s2)cc(OC)c1OC` (stereo unspecified), the Potency is 23.8 µM (active).
On to `O=C(CCc1[nH]c2ccccc2c1Sc1ccccc1)N(CCO)CCO`, for which the Potency is 29.9 µM (active).
Consider `COc1ccc(OC)c(-n2c(=S)[nH]c3cc(C(=O)N4CCCCC4)ccc3c2=O)c1`, for which the max response, negative = inhibition was 2.08%.
Same read-out and setting: as for `CCN=C1SC(CC(=O)Nc2ccc(C)cc2)C(=O)N1CC` (stereo unspecified), the figure is -1.27%.
Regarding `CC1(C(=O)NCc2ccc(F)c(F)c2)Cc2c(-c3ccc4c(c3)OCO4)ccnc2O1` (stereo unspecified), the max response, negative = inhibition is 5.1%.
Still for that read-out and setting: as for `CCCCCC(O)(CCN1CCCCC1)c1ccccc1` (stereo unspecified), the figure is -0.139%.
As to `CCc1cc(=O)oc2c(C)c(OCC(=O)NCCN3CCOCC3)ccc12`, the Potency is 21.2 µM (active).
For the compound `Cn1nnnc1SCc1cc(=O)[nH]c2ccccc12`, the max response, negative = inhibition was -18.7%.
Take `Cc1ccc(-c2cnc(C(O)c3cc(Cl)cc(Cl)c3)[nH]2)cc1` (stereo unspecified): the max response, negative = inhibition was 5.64%.
On the same count and under the same terms, as for `O=C(Nc1cc(Br)ccc1F)c1nc[nH]c1C(=O)NCc1ccccc1`, the figure is -13.2%; as for `CCOC(=O)C1CCN(C(=O)c2ccc3c(=O)n4nc(Nc5ccccc5CC)sc4nc3c2)CC1`, -1.87%.
With `COc1cc(/C=C(\C#N)C(=O)Nc2ccc3ccccc3c2)c([N+](=O)[O-])cc1OC`, the max response, negative = inhibition was -1.73%.
On the same count and under the same terms, as for `CN(CCc1ccccn1)C(=O)c1ccc(OC2CCN(Cc3ccccn3)CC2)cc1`, the figure is 5.54%; as for `COC(=O)c1ccc(/C=C2/C(=O)Oc3ccccc32)cc1`, -0.125%; as for `Cc1nc2ccccn2c(=O)c1NC(=O)c1ccc(Br)o1`, -0.655%.
For the compound `COc1ccc(NC(=O)C2Cc3c(-c4ccc5c(c4)OCO5)ccnc3O2)cn1` (stereo unspecified), the max response, negative = inhibition is -5.75%.
On the same count and under the same terms, as for `COc1ccc(NC(=O)C[C@H]2C(=O)N(CCc3ccccc3)C[C@@H]2C)cc1`, the figure is -7.3%.
`Cc1ccc(-c2nn(-c3ccccc3)cc2/C=C/C(=O)Nc2cccc(S(N)(=O)=O)c2)cc1`: the max response, negative = inhibition is -5.39%.
Still for that read-out and setting: the result for `N#Cc1ccc(C(C(=O)NCc2ccccc2)n2c(=O)c(-c3ccco3)nc3ccccc32)cc1` (stereo unspecified) reads -22.3%.
